Experimental data: the supplement of paper PMC9262897, “Low-cost anti-mycobacterial drug discovery using engineered E. coli” (Nature Communications, 2022)
Structures can show the parent of a compound that is named as a salt. ± gives the standard deviation of the averaged measurements.

Assays:
Test in all cases: growth (OD600 after 10 h); higher = more growth (less inhibition)
[1] = test system: E. coli TESEC Alr+ wild-type control; settings: compound 0.1 mM; raw OD600 reference: median of DMSO wells 0.241, cell-free background 0.041
Procedure: (§1)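 TESEC Mtb Alr E. coli, or the Alr+ wild-type control, in 384-well plates with Prestwick library compounds at 0.1 mM and 1% DMSO, across arabinose induction levels of 1E3 to 1E7 nM. Growth is read as OD600 after 10 h at 37 °C in triplicate biological replicates.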

E. coli TESEC Mtb Alr [2] = settings: compound 0.1 mM
Procedure: as §1

E. coli TESEC Mtb Asd = settings: compound 0.1 mM
Procedure: (§2)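 TESEC E. coli strains in which the native enzyme is deleted and replaced by arabinose-inducible Mtb Asd, DapB, CysH or TrpD, each grown in its selective medium. Strains were screened against the Prestwick library at 0.1 mM and 1% DMSO in 384-well format at low and high arabinose induction. Growth is read as OD600 after 10 h in triplicate.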

E. coli TESEC Mtb DapB = settings: compound 0.1 mM
Procedure: as §2

E. coli TESEC Mtb Alr [3] = settings: compound 0.1 mM; remark: listed apart in the source
Procedure: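 TESEC Mtb Alr E. coli (ΔaraC ΔtolC ΔentC Δalr ΔdadX, arabinose-inducible Mtb Alr) or the Alr+ wild-type control strain, grown in defined M9-fructose medium without D-alanine in 96-well plates with Prestwick library compounds at 0.1 mM and 1% DMSO. Low Alr induction is 0.1 µM arabinose and high induction is 10 mM arabinose.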

[4] = arabinose 1000 nM, raw OD600 reference: median of DMSO wells 0.294, cell-free background 0.041
[5] = arabinose 10000 nM, raw OD600 reference: median of DMSO wells 0.264, cell-free background 0.041
[6] = arabinose 100000 nM, raw OD600 reference: median of DMSO wells 0.201, cell-free background 0.041
[7] = arabinose 1000000 nM, raw OD600 reference: median of DMSO wells 0.193, cell-free background 0.041
[8] = arabinose 10000000 nM, raw OD600 reference: median of DMSO wells 0.146, cell-free background 0.041
[9] = arabinose induction (level): High, raw OD600 reference: median of DMSO wells 0.331, cell-free background 0.041
[10] = arabinose induction (level): Low, raw OD600 reference: median of DMSO wells 0.417, cell-free background 0.041
[11] = arabinose induction (level): High, raw OD600 reference: median of DMSO wells […], cell-free background 0.041
[12] = arabinose induction (level): Low, raw OD600 reference: median of DMSO wells 0.227, cell-free background 0.041
[13] = arabinose 100 nM, raw OD600 reference: median of DMSO wells 0.413, cell-free background 0.052
[14] = arabinose 10000000 nM, raw OD600 reference: median of DMSO wells […], cell-free background 0.052

Structure (SMILES)	growth [1]	growth (E. coli TESEC Mtb Alr [2]; [4])	growth (E. coli TESEC Mtb Alr [2]; [5])	growth (E. coli TESEC Mtb Alr [2]; [6])	growth (E. coli TESEC Mtb Alr [2]; [7])	growth (E. coli TESEC Mtb Alr [2]; [8])	growth (E. coli TESEC Mtb Asd; [9])	growth (E. coli TESEC Mtb Asd; [10])	growth (E. coli TESEC Mtb DapB; [11])	growth (E. coli TESEC Mtb DapB; [12])	growth (E. coli TESEC Mtb Alr [3]; [13])	growth (E. coli TESEC Mtb Alr [3]; [14])
CN(C)CCC[C@@]1(c2ccc(F)cc2)OCc2cc(C#N)ccc21 [Escitalopram oxalate]	0.201 ± 0.0062	0.281 ± 0.014	0.251 ± 0.015	0.199 ± 0.0081	0.157 ± 0.0041	0.143 ± 0.007	0.297 ± 0.14	0.398 ± 0.064	0.179 ± 0.012	0.202 ± 0.014	0.412 ± 0.011	0.352 ± 0.0066
CCCC(=O)Nc1ncnc2c1ncn2[C@@H]1O[C@@H]2COP(=O)(O)O[C@H]2[C@H]1OC(=O)CCC [Bucladesine sodium salt]	0.25 ± 0.0053	0.31 ± 0.019	0.275 ± 0.0043	0.206 ± 0.015	0.189 ± 0.0065	0.138 ± 0.012	0.355 ± 0.06	0.47 ± 0.008	0.2 ± 0.016	0.218 ± 0.014	0.405 ± 0.011	0.362 ± 0.013
Cc1cccn2c(=O)c(-c3nnn[nH]3)cnc12 [Pemirolast potassium]	0.218 ± 0.011	0.268 ± 0.011	0.2352 ± 0.0021	0.151 ± 0.0021	0.148 ± 0.0043	0.125 ± 0.0032	0.284 ± 0.1	0.371 ± 0.089	0.212 ± 0.028	0.223 ± 0.014	0.421 ± 0.012	0.311 ± 0.014
C#Cc1cccc(Nc2ncnc3cc(OCCOC)c(OCCOC)cc23)c1 [Erlotinib]	0.193 ± 0.0065	0.256 ± 0.01	0.236 ± 0.0081	0.202 ± 0.0068	0.146 ± 0.0076	0.185 ± 0.01	0.349 ± 0.093	0.303 ± 0.066	0.161 ± 0.0058	0.201 ± 0.0093	0.411 ± 0.005	0.35 ± 0.012
CCCOc1ccc(C(=O)OCCN(CC)CC)cc1N [Proparacaine hydrochloride]	0.228 ± 0.0033	0.308 ± 0.017	0.268 ± 0.013	0.196 ± 0.0096	0.17 ± 0.0027	0.153 ± 0.0029	0.46 ± 0.0053	0.426 ± 0.025	0.187 ± 0.0041	0.231 ± 0.021	0.408 ± 0.017	0.354 ± 0.024
Cc1c(N(C)CS(=O)(=O)O)c(=O)n(-c2ccccc2)n1C [Dipyrone]	0.245 ± 0.0074	0.323 ± 0.022	0.251 ± 0.0032	0.217 ± 0.023	0.169 ± 0.0052	0.157 ± 0.0028	0.488 ± 0.025	0.452 ± 0.0059	0.204 ± 0.003	0.23 ± 0.012	0.4104 ± 0.0007	0.335 ± 0.011
NS(=O)(=O)c1cc2c(cc1C(F)(F)F)NC(Cc1ccccc1)NS2(=O)=O (stereo not drawn) [Bendroflumethiazide]	0.233 ± 0.0098	0.301 ± 0.0067	0.261 ± 0.0081	0.219 ± 0.015	0.162 ± 0.005	0.154 ± 0.0047	0.459 ± 0.046	0.451 ± 0.035	0.217 ± 0.017	0.268 ± 0.0034	0.403 ± 0.012	0.298 ± 0.016
CCOC(=O)[C@H](CCc1ccccc1)N[C@@H](C)C(=O)N1[C@H](C(=O)O)C[C@@H]2CCC[C@@H]21 [Ramipril]	0.22 ± 0.014	0.292 ± 0.004	0.288 ± 0.01	0.19 ± 0.011	0.217 ± 0.004	0.14 ± 0.0088	0.253 ± 0.065	0.365 ± 0.092	0.188 ± 0.013	0.229 ± 0.0092	0.42 ± 0.0058	0.295 ± 0.022
CN1CCN(CCCN2c3ccccc3Sc3ccc(Cl)cc32)CC1 [Prochlorperazine dimaleate]	0.04087 ± 0.00015	0.041 ± 0.00045	0.03943 ± 0.00025	0.0418 ± 0.00082	0.0404 ± 0.0023	0.0433 ± 0.00072	0.059 ± 0.0069	0.166 ± 0.025	0.156 ± 0.021	0.139 ± 0.0076	0.287 ± 0.21	0.0531 ± 0.0013
COc1ccc2[nH]c([S+]([O-])Cc3ncc(C)c(OC)c3C)nc2c1 (stereo not drawn) [Omeprazole]	0.19 ± 0.0022	0.232 ± 0.0033	0.2749 ± 0.0018	0.168 ± 0.011	0.122 ± 0.0034	0.131 ± 0.0049	0.298 ± 0.04	0.388 ± 0.025	0.167 ± 0.0081	0.1748 ± 0.0014	0.399 ± 0.016	0.263 ± 0.018
O=C(OCCOCCO)c1ccccc1Nc1cccc(C(F)(F)F)c1 [Etofenamate]	0.0458 ± 0.00036	0.0491 ± 0.0032	0.0483 ± 0.00084	0.049 ± 0.0019	0.0472 ± 0.002	0.0499 ± 0.0013	0.0525 ± 0.0012	0.0509 ± 0.0012	0.0997 ± 0.078	0.0543 ± 0.0018	0.185 ± 0.19	0.0516 ± 0.0022
CCCCC1(COC(=O)CCC(=O)O)C(=O)N(c2ccccc2)N(c2ccccc2)C1=O [Suxibuzone]	0.203 ± 0.0032	0.291 ± 0.013	0.244 ± 0.0044	0.192 ± 0.019	0.188 ± 0.0095	0.1314 ± 0.001	0.305 ± 0.052	0.427 ± 0.026	0.1763 ± 0.0008	0.204 ± 0.009	0.401 ± 0.0076	0.341 ± 0.0062
CN(CCCCCCCCCCN(C)C(=O)Oc1cccc([N+](C)(C)C)c1)C(=O)Oc1cccc([N+](C)(C)C)c1 [Demecarium bromide]	0.04127 ± 0.00031	0.0415 ± 0.00053	0.03993 ± 5.8e-05	0.0453 ± 0.0065	0.03943 ± 0.00023	0.0426 ± 0.0012	0.0473 ± 0.00079	0.047 ± 0.0013	0.0492 ± 0.00091	0.0493 ± 0.0005	0.0633 ± 0.0063	0.0536 ± 0.0014
Nc1ccn([C@@H]2O[C@H](CO)[C@@H](O)[C@@H]2O)c(=O)n1 [Cytarabine]	0.24 ± 0.0059	0.307 ± 0.0036	0.247 ± 0.0079	0.214 ± 0.025	0.1685 ± 0.00085	0.171 ± 0.002	0.309 ± 0.032	0.305 ± 0.02	0.224 ± 0.024	0.229 ± 0.026	0.406 ± 0.0096	0.31 ± 0.0066
